Measured values reported in PubChem BioAssay (EPA / NIEHS).
Calls of active or inactive are those of the source. The calls were made as follows: active = hit-call score of the fitted dose curve at least 0.9, where 1 is the maximum; inactive = score below 0.9.

Key:
Settings in all cases: mRNA level, 48 h; actives raise or lower the signal
[1] = read-out: Alkaline Phosphatase, Placental (ALPP) gene, ALPP (gene 250); assay: LTEA_HepaRG_ALPP: Life Technologies and Expression Analysis (LTEA) Assay for Alkaline Phosphatase, Placental (ALPP) gene using HepaRG (AID 2283468)
Procedure, shortened: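 HepaRG cells plated 48 h, then exposed in duplicate for 48 h in serum-free induction medium to 8-point half-log series from 100 uM in 0.5% DMSO. ALPP mRNA by TaqMan qRT-PCR, normalized to ACTB/GAPDH/POLR2A; bidirectional fit versus DMSO.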

[2] = read-out: Bcl-2 (BAD) gene, BAD (gene 572); assay: LTEA_HepaRG_BAD: Life Technologies and Expression Analysis (LTEA) Assay for Bcl-2 (BAD) gene using HepaRG (AID 2283469)
Procedure, shortened: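 Read-out: qRT-PCR of BAD mRNA, normalized to three housekeeping genes. Human HepaRG cultures got 48 h chemical exposure in 0.5% DMSO, duplicate eight-point half-log series topping at 100 uM. Gain or loss of signal fitted versus DMSO vehicle.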

[3] = read-out: Bcl-2 (BAX) gene, BAX (gene 581); assay: LTEA_HepaRG_BAX: Life Technologies and Expression Analysis (LTEA) Assay for Bcl-2 (BAX) gene using HepaRG (AID 2283470)
Procedure, shortened: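 qRT-PCR read-out of BAX mRNA, normalized to three housekeeping genes, after 48 h chemical exposure of human HepaRG cells in serum-free induction medium; eight-point half-log series, top 100 uM, 0.5% DMSO vehicle; bidirectional fit versus DMSO.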

[4] = read-out: adenosine kinase (ADK) gene, ADK (gene 132); assay: LTEA_HepaRG_ADK: Life Technologies and Expression Analysis (LTEA) Assay for adenosine kinase (ADK) gene using HepaRG (AID 2283471)
Procedure, shortened: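 Read-out is ADK transcript level measured by qRT-PCR and normalised to three housekeeping genes. Cells are human HepaRG, dosed for 48 h at up to 100 uM in 0.5% DMSO. Gain or loss of signal is fitted against DMSO controls.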

[5] = read-out: Alpha-fetoprotein (AFP) gene, AFP (gene 174); assay: LTEA_HepaRG_AFP: Life Technologies and Expression Analysis (LTEA) Assay for Alpha-fetoprotein (AFP) gene using HepaRG (AID 2283472)
Procedure, shortened: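 qRT-PCR (Fluidigm TaqMan) readout of AFP transcript, normalized to three housekeeping genes, fitted bidirectionally against 0.5% DMSO baseline. HepaRG cells received chemicals for 48 h in serum-free induction medium, top concentration 100 uM, half-log steps.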

BCL2L11 (gene 10018) = assay: LTEA_HepaRG_BCL2L11: Life Technologies and Expression Analysis (LTEA) Assay for Bcl-2 (BCL2L11) gene using HepaRG (AID 2283473)
Procedure, shortened: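 Differentiated human HepaRG cells were exposed 48 h in serum-free induction medium to eight half-log concentrations up to 100 uM in 0.5% DMSO, in duplicate. BCL2L11 mRNA was quantified by TaqMan qRT-PCR, normalized to ACTB, GAPDH and POLR2A; induction or repression fitted versus DMSO.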

[6] = read-out: Apolipoprotein A-V (APOA5) gene, APOA5 (gene 116519); assay: LTEA_HepaRG_APOA5: Life Technologies and Expression Analysis (LTEA) Assay for Apolipoprotein A-V (APOA5) gene using HepaRG (AID 2283474)
Procedure, shortened: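 Differentiated HepaRG cells in serum-free induction medium, exposed 48 h in duplicate to eight half-log concentrations topping at 100 uM (0.5% DMSO). APOA5 mRNA by Fluidigm TaqMan qRT-PCR, normalized to ACTB, GAPDH and POLR2A; bidirectional fit versus DMSO.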

[7] = read-out: Apoptosis regulator Bcl-2 (Homo sapiens) (UniProt P10415); assay: LTEA_HepaRG_BCL2: Life Technologies and Expression Analysis (LTEA) Assay for Bcl-2 gene using HepaRG (AID 2283475)
Procedure, shortened: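 qRT-PCR read-out (Fluidigm TaqMan) of BCL2 transcript, normalised to three housekeeping genes, after 48 h chemical exposure of HepaRG cells; 8-point half-log series, top 100 uM, 0.5% DMSO vehicle. Gain or loss of signal fitted relative to DMSO baseline.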

[8] = read-out: Bcl-2 (BID) gene, BID (gene 637); assay: LTEA_HepaRG_BID: Life Technologies and Expression Analysis (LTEA) Assay for Bcl-2 (BID) gene using HepaRG (AID 2283476)
Procedure, shortened: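 HepaRG, 48 h exposure, 8-pt half-log series, top 100 uM, 0.5% DMSO vehicle, duplicates. Readout: BID mRNA by TaqMan qRT-PCR; housekeeping-normalized; bidirectional curve fit vs DMSO baseline.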

Caspase-3 (Homo sapiens) = Caspase-3 (Homo sapiens) (UniProt P42574); assay: LTEA_HepaRG_CASP3: Life Technologies and Expression Analysis (LTEA) Assay for cysteine-aspartic acid protease (CASP3) using HepaRG (AID 2283477)
Chain of Caspase-3 (Homo sapiens) (P42574 whole entry, looked up): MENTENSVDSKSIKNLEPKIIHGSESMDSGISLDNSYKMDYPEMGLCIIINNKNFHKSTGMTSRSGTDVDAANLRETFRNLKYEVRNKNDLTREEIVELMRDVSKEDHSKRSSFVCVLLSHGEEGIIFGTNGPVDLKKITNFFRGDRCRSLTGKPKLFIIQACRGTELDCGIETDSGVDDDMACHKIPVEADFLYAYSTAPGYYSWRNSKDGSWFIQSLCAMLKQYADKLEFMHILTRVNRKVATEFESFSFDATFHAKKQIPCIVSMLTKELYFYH
Procedure, shortened: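 Differentiated HepaRG cells, plated 48 h, were treated in duplicate in serum-free induction medium for 48 h with eight half-log concentrations up to 100 uM in 0.5% DMSO. CASP3 mRNA measured by qRT-PCR, normalized to ACTB, GAPDH, POLR2A.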

[9] = read-out: Cytochrome P450 (CYP24A1), CYP24A1 (gene 1591); assay: LTEA_HepaRG_CYP24A1: Life Technologies and Expression Analysis (LTEA) Assay for Cytochrome P450 (CYP24A1) using HepaRG (AID 2283478)
Procedure, shortened: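 HepaRG cells plated 48 h, then exposed in duplicate in serum-free induction medium for 48 h to 8-point half-log series from 100 uM in 0.5% DMSO. CYP24A1 mRNA by Fluidigm qRT-PCR, normalized to ACTB, GAPDH, POLR2A; bidirectional fit versus DMSO.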

[10] = read-out: Cytochrome P450 (CYP1A2), CYP1A2 (gene 1544); assay: LTEA_HepaRG_CYP1A2: Life Technologies and Expression Analysis (LTEA) Assay for Cytochrome P450 (CYP1A2) using HepaRG (AID 2283479)
Procedure, shortened: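 Differentiated human HepaRG cells in serum-free induction medium exposed 48 hours in duplicate to 8 half-log concentrations from 100 uM, 0.5% DMSO. CYP1A2 mRNA quantified by qRT-PCR, normalized to ACTB, GAPDH and POLR2A; bidirectional fitting versus DMSO.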

[11] = read-out: cysteine-aspartic acid protease (CASP8), CASP8 (gene 841); assay: LTEA_HepaRG_CASP8: Life Technologies and Expression Analysis (LTEA) Assay for cysteine-aspartic acid protease (CASP8) using HepaRG (AID 2283480)
Procedure, shortened: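 CASP8 transcript measured by TaqMan qRT-PCR with ACTB/GAPDH/POLR2A normalization, after 48 h chemical exposure of HepaRG cells in serum-free induction medium. Eight concentrations, top 100 uM, half-log steps, 0.5% DMSO vehicle; fits in both directions versus DMSO.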

[12] = read-out: Cytochrome P450 (CYP2B6), CYP2B6 (gene 1555); assay: LTEA_HepaRG_CYP2B6: Life Technologies and Expression Analysis (LTEA) Assay for Cytochrome P450 (CYP2B6) using HepaRG (AID 2283481)
Procedure, shortened: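 Differentiated human HepaRG cells in serum-free induction medium, dosed in duplicate for 48 h over 8 half-log concentrations topping at 100 uM (0.5% DMSO). CYP2B6 mRNA measured by TaqMan qRT-PCR, normalized to ACTB, GAPDH, POLR2A; bidirectional fit versus DMSO.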

[13] = read-out: Cytochrome P450 2C19 (Homo sapiens) (UniProt P33261); assay: LTEA_HepaRG_CYP2C19: Life Technologies and Expression Analysis (LTEA) Assay for CYP2C19 using HepaRG (AID 2283482)
Procedure, shortened: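 Differentiated HepaRG cells in serum-free induction medium exposed 48 h in duplicate, 8 concentrations from 100 uM by half-log steps in 0.5% DMSO. CYP2C19 mRNA measured by TaqMan qRT-PCR, normalized to ACTB, GAPDH, POLR2A. Bidirectional fit versus DMSO.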

CYP2C8 (gene 1558) = assay: LTEA_HepaRG_CYP2C8: Life Technologies and Expression Analysis (LTEA) Assay for CYP2C8 using HepaRG (AID 2283483)
Procedure, shortened: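 CYP2C8 expression measured by TaqMan qRT-PCR and normalized to three housekeeping genes. HepaRG cultures were treated for 48 h with an eight-point half-log series topping at 100 uM, vehicle 0.5% DMSO, duplicates; fitted both directions against DMSO.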

CYP2C9 (gene 1559) = assay: LTEA_HepaRG_CYP2C9: Life Technologies and Expression Analysis (LTEA) Assay for CYP2C9 using HepaRG (AID 2283484)
Procedure, shortened: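 CYP2C9 transcript level, quantified by TaqMan qRT-PCR against three housekeeping genes, was fitted bidirectionally relative to 0.5% DMSO. HepaRG cultures were treated 48 h, in duplicate, at eight half-log concentrations topping at 100 uM.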

CYP2E1 (gene 1571) = assay: LTEA_HepaRG_CYP2E1: Life Technologies and Expression Analysis (LTEA) Assay for CYP2E1 using HepaRG (AID 2283485)
Procedure, shortened: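 CYP2E1 transcript was measured by TaqMan qRT-PCR in human HepaRG cultures after 48 h chemical exposure (top 100 uM, half-log steps, 0.5% DMSO vehicle). Housekeeping-gene normalization; gain or loss fitted relative to DMSO baseline.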

CYP4A11 (gene 1579) = assay: LTEA_HepaRG_CYP4A11: Life Technologies and Expression Analysis (LTEA) Assay for CYP4A11 using HepaRG (AID 2283486)
Procedure, shortened: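 Differentiated HepaRG cells, 48 h after plating, exposed in duplicate for 48 h to 8 half-log concentrations up to 100 uM in 0.5% DMSO in serum-free induction medium. CYP4A11 mRNA measured by TaqMan qRT-PCR, normalized to ACTB, GAPDH and POLR2A.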

[14] = read-out: Peroxisomal acyl-coenzyme A oxidase 1 (ACOX1) gene, ACOX1 (gene 51); assay: LTEA_HepaRG_ACOX1: Life Technologies and Expression Analysis (LTEA) Assay for Peroxisomal acyl-coenzyme A oxidase 1 (ACOX1) gene using HepaRG (AID 2283467)
Procedure, shortened: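 ACOX1 transcript levels were quantified by TaqMan qRT-PCR against three housekeeping genes after 48 h chemical exposure of differentiated human HepaRG cells. Exposure used eight half-log steps topping at 100 uM, 0.5% DMSO vehicle, in duplicate. Bidirectional curve fits were made relative to DMSO.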

Measured: AC50

Chain of Cytochrome P450 2C19 (Homo sapiens) (P33261 whole entry, looked up): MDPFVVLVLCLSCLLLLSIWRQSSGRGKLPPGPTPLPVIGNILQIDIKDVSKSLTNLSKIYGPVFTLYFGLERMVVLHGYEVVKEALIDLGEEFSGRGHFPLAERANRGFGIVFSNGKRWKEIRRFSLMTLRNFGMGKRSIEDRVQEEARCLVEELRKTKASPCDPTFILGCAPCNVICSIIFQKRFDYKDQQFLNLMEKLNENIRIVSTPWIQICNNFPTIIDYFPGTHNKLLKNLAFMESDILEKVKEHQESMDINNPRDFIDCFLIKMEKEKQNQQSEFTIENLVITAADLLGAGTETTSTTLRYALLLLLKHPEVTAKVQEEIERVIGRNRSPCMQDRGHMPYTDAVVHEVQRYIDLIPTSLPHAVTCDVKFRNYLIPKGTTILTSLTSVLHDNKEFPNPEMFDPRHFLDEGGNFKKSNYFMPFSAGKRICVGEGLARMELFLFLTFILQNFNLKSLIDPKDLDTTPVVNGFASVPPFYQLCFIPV
Chain of Apoptosis regulator Bcl-2 (Homo sapiens) (P10415 whole entry, looked up): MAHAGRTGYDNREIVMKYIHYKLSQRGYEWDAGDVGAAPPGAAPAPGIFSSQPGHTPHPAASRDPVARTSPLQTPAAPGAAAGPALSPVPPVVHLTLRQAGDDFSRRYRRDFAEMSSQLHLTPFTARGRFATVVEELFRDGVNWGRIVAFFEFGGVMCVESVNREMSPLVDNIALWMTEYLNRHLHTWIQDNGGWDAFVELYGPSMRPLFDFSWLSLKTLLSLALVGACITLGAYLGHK

CCC(C)(C)C1CCC(O)CC1 (centres undefined)
inactive: [1] | [2] | [3] | [4] | [5] | BCL2L11 (gene 10018) | [6] | [7] | [8] | Caspase-3 (Homo sapiens) | [9] | [10] | [11] | [13] | CYP2C8 (gene 1558) | CYP2C9 (gene 1559) | CYP2E1 (gene 1571) | CYP4A11 (gene 1579)
active: [12] 16 µM

OC1CCC(C2CCCCC2)CC1 (centres undefined)
inactive: [14] | [1] | [2] | [3] | [4] | [5] | BCL2L11 (gene 10018) | [6] | [7] | [8] | Caspase-3 (Homo sapiens) | [9] | [10] | [11] | [12] | [13] | CYP2C8 (gene 1558) | CYP2C9 (gene 1559) | CYP2E1 (gene 1571) | CYP4A11 (gene 1579)

c1ccc2c(c1)ccc1ccccc12
inactive: [14] | [1] | [2] | [3] | [4] | [5] | BCL2L11 (gene 10018) | [6] | [7] | [8] | Caspase-3 (Homo sapiens) | [9] | [10] | [11] | CYP4A11 (gene 1579)
active: [12] 5.8 µM | [13] 15.4 µM | CYP2C8 (gene 1558) 12.7 µM | CYP2C9 (gene 1559) 6.12 µM | CYP2E1 (gene 1571) 10.1 µM
